# Results from article PMC11062922 (Nature Chemical Biology, 2023).
# Read-outs that look alike come from different tables or passages of the source.
# Tested on: PLK4
# Settings: read-out: apparent Kd, n = 1
substance,measurement,setting,value
Lestaurtinib,potency estimated from few doses,"compound concentrations:100 nM and 1000 nM (sheet 'Lestaurtinib' of Supplementary Table 1),run:Lestaurtinib_02422_R1,Plate:MR006",56.6 nM
same,potency estimated from few doses,"compound concentrations:100 nM and 1000 nM (sheet 'Lestaurtinib' of Supplementary Table 1),run:Lestaurtinib_02422_R3,Plate:MR006",60.8 nM
same,potency estimated from few doses,"compound concentrations:100 nM and 1000 nM (sheet 'Lestaurtinib' of Supplementary Table 1),run:Lestaurtinib_02437_R1,Plate:MR007",58.1 nM
same,potency estimated from few doses,"compound concentrations:100 nM and 1000 nM (sheet 'Lestaurtinib' of Supplementary Table 1),run:Lestaurtinib_02437_R2,Plate:MR007",61.6 nM
same,potency estimated from few doses,"compound concentrations:100 nM and 1000 nM (sheet 'Lestaurtinib' of Supplementary Table 1),run:Lestaurtinib_02437_R3,Plate:MR007",41 nM
same,potency estimated from few doses,"compound concentrations:100 nM and 1000 nM (sheet 'Lestaurtinib' of Supplementary Table 1),run:Lestaurtinib_02438_R2,Plate:MR008",70.6 nM
same,potency estimated from few doses,"compound concentrations:100 nM and 1000 nM (sheet 'Lestaurtinib' of Supplementary Table 1),run:Lestaurtinib_02438_R3,Plate:MR008",67.9 nM
same,potency estimated from few doses,"compound concentrations:100 nM and 1000 nM (sheet 'Lestaurtinib' of Supplementary Table 1),run:Lestaurtinib_02443_R1,Plate:MR009",70.3 nM
same,potency estimated from few doses,"compound concentrations:100 nM and 1000 nM (sheet 'Lestaurtinib' of Supplementary Table 1),run:Lestaurtinib_02443_R2,Plate:MR009",81 nM
same,potency estimated from few doses,"compound concentrations:100 nM and 1000 nM (sheet 'Lestaurtinib' of Supplementary Table 1),run:Lestaurtinib_02443_R3,Plate:MR009",62.6 nM
same,potency estimated from few doses,"compound concentrations:100 nM and 1000 nM (sheet 'Lestaurtinib' of Supplementary Table 1),run:Lestaurtinib_02473_R3,Plate:MR010",43.1 nM
same,potency estimated from few doses,"compound concentrations:100 nM and 1000 nM (sheet 'Lestaurtinib' of Supplementary Table 1),run:Lestaurtinib_02482_R2,Plate:MR011",113 nM
same,potency estimated from few doses,"compound concentrations:100 nM and 1000 nM (sheet 'Lestaurtinib' of Supplementary Table 1),run:Lestaurtinib_02487_R1,Plate:MR012",79.1 nM
same,potency estimated from few doses,"compound concentrations:100 nM and 1000 nM (sheet 'Lestaurtinib' of Supplementary Table 1),run:Lestaurtinib_02487_R3,Plate:MR012",83.9 nM
same,potency estimated from few doses,"compound concentrations:100 nM and 1000 nM (sheet 'Lestaurtinib' of Supplementary Table 1),run:Lestaurtinib_02496_R1,Plate:MR013",78.2 nM
same,potency estimated from few doses,"compound concentrations:100 nM and 1000 nM (sheet 'Lestaurtinib' of Supplementary Table 1),run:Lestaurtinib_02496_R2,Plate:MR013",94.1 nM
same,potency estimated from few doses,"compound concentrations:100 nM and 1000 nM (sheet 'Lestaurtinib' of Supplementary Table 1),run:Lestaurtinib_02496_R3,Plate:MR013",53.6 nM
same,potency estimated from few doses,"compound concentrations:100 nM and 1000 nM (sheet 'Lestaurtinib' of Supplementary Table 1),run:Lestaurtinib_02566_R2,Plate:MR014",56 nM
same,potency estimated from few doses,"compound concentrations:100 nM and 1000 nM (sheet 'Lestaurtinib' of Supplementary Table 1),run:Lestaurtinib_02566_R3,Plate:MR014",92.7 nM
same,potency estimated from few doses,"compound concentrations:100 nM and 1000 nM (sheet 'Lestaurtinib' of Supplementary Table 1),run:Lestaurtinib_02572_R1,Plate:MR015",50.1 nM
same,potency estimated from few doses,"compound concentrations:100 nM and 1000 nM (sheet 'Lestaurtinib' of Supplementary Table 1),run:Lestaurtinib_02572_R2,Plate:MR015",77.6 nM
same,potency estimated from few doses,"compound concentrations:100 nM and 1000 nM (sheet 'Lestaurtinib' of Supplementary Table 1),run:Lestaurtinib_02577_R1,Plate:MR016",55.9 nM
same,potency estimated from few doses,"compound concentrations:100 nM and 1000 nM (sheet 'Lestaurtinib' of Supplementary Table 1),run:Lestaurtinib_02577_R3,Plate:MR016",35.1 nM
same,potency estimated from few doses,"compound concentrations:100 nM and 1000 nM (sheet 'Lestaurtinib' of Supplementary Table 1),run:Lestaurtinib_02584_R1,Plate:MR017",56.6 nM
same,potency estimated from few doses,"compound concentrations:100 nM and 1000 nM (sheet 'Lestaurtinib' of Supplementary Table 1),run:Lestaurtinib_02584_R2,Plate:MR017",79.8 nM
same,potency estimated from few doses,"compound concentrations:100 nM and 1000 nM (sheet 'Lestaurtinib' of Supplementary Table 1),run:Lestaurtinib_02584_R3,Plate:MR017",76.3 nM
same,potency estimated from few doses,"compound concentrations:100 nM and 1000 nM (sheet 'Lestaurtinib' of Supplementary Table 1),run:Lestaurtinib_02601_R3,Plate:MR018",59.1 nM
same,potency estimated from few doses,"compound concentrations:100 nM and 1000 nM (sheet 'Lestaurtinib' of Supplementary Table 1),run:Lestaurtinib_02606_R2,Plate:MR019",68.7 nM
same,potency estimated from few doses,"compound concentrations:100 nM and 1000 nM (sheet 'Lestaurtinib' of Supplementary Table 1),run:Lestaurtinib_02606_R3,Plate:MR019",58 nM
same,potency estimated from few doses,"compound concentrations:100 nM and 1000 nM (sheet 'Lestaurtinib' of Supplementary Table 1),run:Lestaurtinib_02624_R1,Plate:MR020",169 nM
same,potency estimated from few doses,"compound concentrations:100 nM and 1000 nM (sheet 'Lestaurtinib' of Supplementary Table 1),run:Lestaurtinib_02624_R3,Plate:MR020",47.2 nM
same,potency estimated from few doses,"compound concentrations:100 nM and 1000 nM (sheet 'Lestaurtinib' of Supplementary Table 1),run:Lestaurtinib_02724_R1,Plate:MR021",70.6 nM
same,potency estimated from few doses,"compound concentrations:100 nM and 1000 nM (sheet 'Lestaurtinib' of Supplementary Table 1),run:Lestaurtinib_02724_R2,Plate:MR021",57.7 nM
same,potency estimated from few doses,"compound concentrations:100 nM and 1000 nM (sheet 'Lestaurtinib' of Supplementary Table 1),run:Lestaurtinib_02724_R3,Plate:MR021",86.8 nM
same,potency estimated from few doses,"compound concentrations:100 nM and 1000 nM (sheet 'Lestaurtinib' of Supplementary Table 1),run:Lestaurtinib_02741_R1,Plate:MR023",235 nM
same,potency estimated from few doses,"compound concentrations:100 nM and 1000 nM (sheet 'Lestaurtinib' of Supplementary Table 1),run:Lestaurtinib_02741_R2,Plate:MR023",213 nM
same,potency estimated from few doses,"compound concentrations:100 nM and 1000 nM (sheet 'Lestaurtinib' of Supplementary Table 1),run:Lestaurtinib_02741_R3,Plate:MR023",215 nM
same,potency estimated from few doses,"compound concentrations:100 nM and 1000 nM (sheet 'Lestaurtinib' of Supplementary Table 1),run:Lestaurtinib_02748_R2,Plate:MR024",80.7 nM
same,potency estimated from few doses,"compound concentrations:100 nM and 1000 nM (sheet 'Lestaurtinib' of Supplementary Table 1),run:Lestaurtinib_02752_R1,Plate:MR025",93.7 nM
same,potency estimated from few doses,"compound concentrations:100 nM and 1000 nM (sheet 'Lestaurtinib' of Supplementary Table 1),run:Lestaurtinib_02752_R2,Plate:MR025",68.6 nM
same,potency estimated from few doses,"compound concentrations:100 nM and 1000 nM (sheet 'Lestaurtinib' of Supplementary Table 1),run:Lestaurtinib_02765_R1,Plate:MR026",165 nM
same,potency estimated from few doses,"compound concentrations:100 nM and 1000 nM (sheet 'Lestaurtinib' of Supplementary Table 1),run:Lestaurtinib_02766_R1,Plate:MR027",56.5 nM
